Laboratory results: the supplement of paper PMC3334620
The full ranking holds about 33,000 sequences; the median of “E-score (-0.5 to 0.5)” is about -8e-05, and the highest 2% start at about 0.23. What follows is part of a selection rich in the highest values, with near analogues and random picks from the rest.

Biological target: T1, Nrg2 (UniProt P38082)
T1 sequence: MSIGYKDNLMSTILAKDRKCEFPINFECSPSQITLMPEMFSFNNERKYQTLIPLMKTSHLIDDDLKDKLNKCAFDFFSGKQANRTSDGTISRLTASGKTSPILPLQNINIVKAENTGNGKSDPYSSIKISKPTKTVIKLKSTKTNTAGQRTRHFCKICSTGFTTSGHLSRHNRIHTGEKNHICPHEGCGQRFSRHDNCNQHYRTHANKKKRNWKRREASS
Experiment: PBM E-score (8-mer binding enrichment) (E-score (-0.5 to 0.5)); higher = stronger / more preferred TF binding
Conditions: protein concentration: 100 nM; construct: GST-full length
How it was run: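 Using PURExpress in vitro transcription/translation, GST-tagged yeast transcription factors were made in full-length or DNA-binding-domain form. These were applied at about 100-200 nM to double-stranded universal all-10-mer Agilent arrays, and bound protein was detected with fluorescent anti-GST. Scans were normalised with masliner before the Universal PBM Analysis Suite assigned E-scores to ungapped eight-base words pooled with their reverse complements.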

Sequence | PBM E-score
AGCAAGGG | 0.261
ATCGAGCA | 0.0824
AATGGGGA | 0.0109
CTAGGGTC | 0.188
ATCTCTCA | 0.236
ATACTGAG | 0.255
GGATACAC | -0.0641
CATCGAAA | 0.0505
CATGCAAA | 0.246
TCCACCGA | -0.0753
GACAGTGA | 0.0197
AGGCCACA | -0.149
ATGAATGC | 0.13
AACTACTC | 0.184
CGTTCCGC | -0.00432
CCTTGGAC | -0.165
AATCCCCT | 0.0153
ACCCTGGA | 0.279
CAATATTA | 0.154
CATGGGAA | 0.0176
AAATCGAG | 0.0129
GGGCGACA | -0.132
GCCGGATA | 0.0712
ATAAACCC | 0.307
ACGCGGTA | -0.152

Sequence | PBM E-score
GCCCACCC | 0.184
AGAGGGAC | -0.0381
ATTCGTTC | 0.28
AGGGGTCG | 0.0876
AACATAAG | 0.246
ATGTCCCA | -0.0945
GCCTGAAA | 0.115
ATGCCCAT | -0.093
CGAATACA | 0.0068
CCCTGGAC | 0.295
ATAATCGA | 0.0835
ACCGATAC | -0.00076
GGTTCAGA | 0.0397
TTAGTAAA | 0.169
ATTATCGA | -0.00721
AAATATTG | 0.204
ACCCTGAC | 0.334
AACAGATG | -0.0815
ATCTCAAG | 0.238
CACCTGAA | 0.0424
ATTTTGAG | 0.0761
AGAGGGTC | -0.0416
CAAGACCG | -0.00525
GATGCGGC | -0.094
ACCAAGTC | 0.111

Sequence | PBM E-score
AAACAATT | 0.137
AGCCTCGA | -0.0885
AATCGGAA | 0.242
AGCTCTGA | -0.199
AAAGGAGG | -0.252
CCCGAGGC | -0.176
ACCACACG | -0.034
GAGACAAA | -0.091
TTATATAA | 0.192
AACAGTGA | -0.0365
ATGAGGTC | -0.142
AAGTACTC | -0.0318
ATCGAGGG | 0.12
GGGTCCAA | 0.322
AATATGGA | 0.0669
GGTGGGAA | -0.0571
AACGGCAC | -0.244
ACAGTTCG | 0.103
ATATACAC | 0.081
GCAGCGTA | -0.128
ACACGCGT | 0.00123
TGAATCAA | 0.232
CGGGACCA | -0.173
GAGGTGCC | -0.0447
AAGATCTT | -0.0257

Sequence | PBM E-score
AAGGGCAT | -0.139
CAGGGTCG | 0.264
AGCGGTAG | -0.196
CTGCGCGA | -0.0667
GGGAACCA | -0.231
GCCGAAAA | 0.239
CAAGAACC | 0.172
ATTTCTCC | 0.0443
CGGACACG | -0.0788
CCCAGGGA | 0.124
AACGGCGA | 0.303
AGGGTCTC | 0.308
AATTCTAT | -0.0322
ACTCTATG | 0.056
GACAAGAC | 0.154
GTCTTGCA | 0.0101
CCGACAGA | 0.141
AATGAAGA | 0.14
CTGCCACA | -0.117
AAGCTACT | 0.0546
ATTAACTA | 0.136
CAGGGACA | 0.371
CCCACAAA | 0.247
GATCTCCA | 0.0533
AATCCTGC | -0.00651

Sequence | PBM E-score
GGATCGCC | 0.0218
ATGGCAGG | 0.12
AAACCCAC | 0.218
CTTGCAAA | 0.232
GATCTCGC | 0.144
GTACGAGA | 0.0861
AAACTCCC | -0.0959
CAAACGAA | -0.0374
CTATATTC | 0.0669
ATTTTCGC | 0.131
ATGGGTGC | -0.0107
AGAGCTGA | 0.00384
ACTAAGAA | 0.221
GGGTTTAA | 0.0664
ACAATACC | 0.291
TCATAAAA | -0.032
AGTTAGGG | 0.0307
CTTACCAA | 0.069
GAGGTTTA | -0.00946
CCGCCCAG | -0.0404
AGCACGGG | -0.00766
GGAGAGGA | -0.215
TAACCCAA | -0.00379
GCGAAACA | 0.0688
ACTATGAG | -0.0885

Sequence | PBM E-score
GAGTTTCA | 0.00699
GGTCTTGA | -0.0327
TGCATGCA | 0.233
CTAATATA | 0.13
ATATCTCA | 0.238
ATCCAACG | -0.165
ATGGGGTC | 0.299
CGCGACCA | 0.23
ATTATGCG | 0.266
CATAATTA | 0.173
TGACGTAA | -0.175
AACCTGGA | -0.00995
CGAACAAC | 0.152
GGCCCTGA | 0.24
CTTACCCA | 0.0294
TAAATGGA | -0.0213
GTTGCCAA | 0.0119
CGAGCTAC | 0.124
AGCGGCCT | -0.275
CGTTTGAA | 0.00719
ATAATACC | 0.171
ACCTCACT | -0.0963
GCGAATTA | 0.279
TCAATGCA | -0.183
GGGCGTAC | 0.0663

Sequence | PBM E-score
AATGCGCA | 0.296
CTAGTTGA | 0.128
ACCAAGTG | -0.0903
CATTTATC | 0.0481
ATATCTCG | 0.0423
TCAGACGA | 0.119
AGAATCAG | 0.272
ACAAAACC | 0.246
CACCAAGA | 0.00109
AGGCTTCC | 0.0147
AAGAAAAG | -0.0237
ACTTGAGC | -0.295
TAATATGA | 0.0376
GACTGAAA | 0.0848
GCAATAAA | 0.269
CCTGTATC | 0.233
AAATTGGC | -0.012
AAAGTTCG | 0.127
ATTCAGGC | 0.106
ACGGTCCC | -0.00846
AACCGCGA | 0.256
TAGAGATA | 0.0396
